Compound activity from PubChem BioAssay.
LYPLA2 inh = counter-screen for PME1 inhibitors: inhibitors of human LYPLA2; inhibition, % at 5.9 µM; recombinant LYPLA2, FP-Rh probe fluorescence polarization; AID 2177; hit rate 0.38% among 320,000; O95372;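 active means inhibition above the screen-wide mean plus 3 SD, limit set per campaign, cut at about 26% in these data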;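 further: 0% = LYPLA2 with DMSO and 100% = wells lacking LYPLA2 enzyme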
Rin1 Abl inh = inhibitors of human Rin1-Abl protein interaction; P00519+Q13671; TR-FRET Rin1/Abl binding, biochemical; inhibition, % at 7.35 µM; hit rate 0.4% among 360,000; in the data active means inhibition above about 5%, passing the limit was not always enough
p97 inhibitor = human p97 ATPase inhibition. recombinant p97 ATPase, Kinase-Glo ATP luminescence, 3 h. inhibition, % at 8 µM. hit rate 0.42% among 220,000; in the data active means inhibition above about 15%;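 further: 0% = DMSO vehicle and 100% = wells lacking enzyme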
Hck Nef HTS = inhibitors of human Hck kinase activated by Nef; inhibition, % at 20 µM; hit rate 0.68% among 220,000; P08631; Recombinant Hck-YEEI plus Nef, Z-Lyte FRET kinase assay;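 active means Hck-Nef kinase inhibition above about 50%, limit read from the data; inactive means inhibition below that limit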;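 further: 0% = DMSO with Hck plus Nef and 100% = Hck alone without Nef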
Target sequence (P08631 whole entry, looked up): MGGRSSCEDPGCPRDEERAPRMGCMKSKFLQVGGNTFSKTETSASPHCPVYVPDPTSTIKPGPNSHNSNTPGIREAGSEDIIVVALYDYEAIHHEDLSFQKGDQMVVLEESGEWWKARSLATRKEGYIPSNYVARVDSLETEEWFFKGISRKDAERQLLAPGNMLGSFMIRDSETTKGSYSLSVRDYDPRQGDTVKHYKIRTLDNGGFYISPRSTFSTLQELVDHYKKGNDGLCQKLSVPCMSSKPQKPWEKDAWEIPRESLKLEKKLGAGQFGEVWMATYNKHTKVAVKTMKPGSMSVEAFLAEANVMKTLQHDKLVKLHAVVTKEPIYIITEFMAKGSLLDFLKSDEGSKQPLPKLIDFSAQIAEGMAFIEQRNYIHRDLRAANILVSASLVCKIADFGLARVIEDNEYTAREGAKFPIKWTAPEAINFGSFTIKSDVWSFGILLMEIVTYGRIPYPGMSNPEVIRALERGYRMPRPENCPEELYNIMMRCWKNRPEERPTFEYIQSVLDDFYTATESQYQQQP
LYPLA1 counter = counter-screen for PME1 inhibitors: inhibitors of human LYPLA1 | O75608 | inhibition, % at 5.9 µM | hit rate 0.16% among 320,000 | AID 2174 | recombinant LYPLA1, FP-Rh probe fluorescence polarization;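 active means inhibition above the mean of all tested compounds plus 3 SD, set per campaign, cut at about 14% in these data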;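 further: inhibitors block serine hydrolase probe labeling of LYPLA1 so polarization falls; 0% = enzyme with DMSO and 100% = wells lacking LYPLA1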
PREPL inhibitor = inhibitors of human prolyl oligopeptidase-like enzyme PREPL; recombinant PREPL, fluorescence polarization activity-based probe; AID 2751; hit rate 0.68% among 320,000; Q4J6C6; inhibition, % at 5.96 µM; in the data active means inhibition above about 43%;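 further: 0% = enzyme with DMSO and 100% = wells lacking enzyme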
Rin1-Abl confirm = Rin1-Abl interaction inhibition confirmation | hit rate 49% among 1,300 | TR-FRET Rin1-Abl binding, purified proteins | inhibition, % at 7.35 µM | shares compounds with Rin1 Abl inh
GFP quench = counter-screen for Rin1-Abl inhibitors: GFP fluorescence quenchers | shares compounds with Rin1 Abl inh | inhibitors/quenchers counterscreen | inhibition, % at 6.75 µM | hit rate 8.5% among 1,300 | AID 602125;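 further: ABL1-eGFP fusion protein alone without its partner RIN1-SBP; 0% = protein with vehicle and 100% = wells lacking protein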
GFP quench dose = GFP fluorescence interference dose response | 230 tested, under 10 active | GFP fluorescence interference/quenching counterscreen | IC50, µM | shares compounds with Rin1 Abl inh; call rule not given here;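 further: ABL1-eGFP fusion protein alone without its RIN1 binding partner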
* marks the source's active call; other numbers are inactive results; / = no result given. Shown are actives, neighbours in structure and some others; about 1.7% of the full set was active somewhere. Unless noted, no stated cut-off is given here; in the data, active means inhibition above about 6.5%; inactive means the rest.

SMILES | LYPLA2 inh | Rin1 Abl inh | p97 inhibitor | Hck Nef HTS | LYPLA1 counter | PREPL inhibitor | Rin1-Abl confirm | GFP quench | others
Oc1ccc(/C=N/N2CCCCC2)c(O)c1O | -1 | 25* | / | / | -1 | 18 | 32* | 6 | GFP quench dose=>68
CC(C)c1ccc(CCNC(=O)CCNS(=O)(=O)c2ccc(Br)cc2)cc1 | 6 | -1 | / | / | 1 | -2 | / | /
O=C(CSc1nnc(Cn2c(=O)sc3ccccc32)n1-c1ccccc1)Nc1nccs1 | -4 | 9.6* | 15* | -8 | -2 | -19 | 3 | 2
CNC(=O)c1oc(-c2ccc(Cl)cc2)nc1C | -5 | 13* | -1 | 23 | -3 | -4 | -3 | 0
O=C(Nc1cccc(C(F)(F)F)c1)c1cccnc1NCCO | -2 | 6.9* | / | / | -3 | -1 | 1 | 0
CCn1cc(C(=O)N2CCCC(C(=O)c3ccc4ccccc4c3)C2)cn1 (stereo not given) | 6 | -1 | / | / | -3 | 21 | / | /
O=C(Nc1ccc(S(=O)(=O)Nc2nccs2)cc1)c1cc(-c2ccccc2Cl)nc2ccccc12 | 6 | 2 | -3 | -1 | -2 | 11 | / | /
CN=c1scc(C)n1/N=C/c1ccc(O)c(O)c1O | -4 | 36* | 0 | 0 | -4 | 27 | 21* | 20*
COc1ccc(CC(=O)OCC(=O)NCc2ccccc2Cl)cc1OC | 0 | 10* | 6 | 18 | -3 | 7 | 3 | 0
CC1(C)C(=O)OC(c2c(F)c(F)c(F)c(F)c2F)C2(CCCCC2)C1=O (stereo not given) | -2 | 7.5* | -6 | 10 | 4 | 17 | -2 | 1
Nc1ccc2nn(-c3ccccc3)nc2c1 | / | -2 | 7 | 21 | / | / | / | /
Cc1csc(NC(=O)C(C)N2C(=O)c3ccccc3S2(=O)=O)n1 (stereo not given) | 2 | 6 | / | / | 2 | 6 | / | /
c1cc(CNc2ccc(N3CCOCC3)cc2)ccn1 | 4 | 0 | 2 | 0 | -3 | 22 | / | /
O=C(CSc1ccccc1F)NNC(=O)c1cncc(Br)c1 | / | 1 | / | / | / | 12 | / | /
c1ccc2c(-c3c[nH]c4ccccc34)c3ccccc3nc2c1 | -11 | -5 | 2 | 2 | -8 | -8 | / | /
O=C(COc1coc(CN2CCc3ccccc32)cc1=O)NCCc1ccccc1 | 5 | 3 | / | / | 0 | 18 | / | /
CN(CC(=O)Nc1cccc(F)c1)C(=O)c1ccc(OCc2ccccc2)cc1 | 5 | 12* | / | / | 4 | -2 | -3 | -2
Cc1cc(N/N=C/c2ccc(O)cc2O)nc(-n2nc(C)cc2C)n1 | -3 | 12* | 4 | 0 | -5 | 24 | 10* | -1
COc1ccc(Cl)cc1NC(=O)CN(C)C(=O)C1COc2ccccc2O1 (stereo not given) | / | 1 | / | / | / | 9 | / | /
O=C(Nc1ccc(S(=O)(=O)Nc2ccccc2)cc1)C1CC1 | / | 11* | / | / | / | / | 0 | -1
CC(C)NC(=O)CC1C(=O)NCCN1CC(c1ccccc1)c1ccccc1 (stereo not given) | 4 | 8.7* | 1 | 4 | -1 | 14 | 1 | -1
COc1ccc(S(=O)(=O)NC(C)C(=O)NCc2cccnc2)cc1OC (stereo not given) | 8 | 8.4* | / | / | 5 | 2 | 1 | 1
CCCn1cc(CN2CCC(n3nccc3NC(=O)CCOc3ccccc3)CC2)c(C)n1 | 3 | -1 | / | / | -2 | 0 | / | /
OCC1(CCOc2ccccc2)CCN(Cc2ccncc2)CC1 | -7 | 12* | / | / | 1 | 10 | 12* | -2
Clc1ccc(C(c2ccccc2)N2CCNCC2)cc1 (stereo not given) | -5 | -7 | 0 | 3 | 0 | 8 | / | /
SMILES | LYPLA2 inh | Rin1 Abl inh | p97 inhibitor | Hck Nef HTS | LYPLA1 counter | PREPL inhibitor | Rin1-Abl confirm | GFP quench | others
O=[N+]([O-])c1ccccc1-c1ccc(/C=N/n2cnnc2)o1 | 1 | -3 | 2 | 2 | 1 | 8 | / | /
Cc1ccccc1NC(=O)c1cccc(NC(=O)c2ccccc2C(=O)O)c1 | -1 | 2 | / | / | -1 | -6 | / | /
COCCc1ncc(CN2CCC(C(=O)Nc3cccc(-c4cscn4)c3)CC2)cn1 | -1 | 13* | / | / | 0 | -4 | 7.2* | -1
NNC(=O)c1cc(O)c(O)c(O)c1 | -8 | 34* | -4 | 15 | -11 | 7 | 51* | 7.1*
Cc1ccc(-c2nc3ccccc3[nH]2)cc1NC(=O)c1ccco1 | 7 | 1 | 6 | -2 | -4 | 7 | / | /
Cc1ccc(-n2c(=O)c3sccc3n(CC(=O)N3CCCC3)c2=O)cc1 | -3 | 5.8* | -5 | -3 | -1 | 17 | -3 | 0
CN(Cc1ccccc1)C(=O)c1nc2ccccn2c1CN1CCc2sccc2C1 | -1 | 9.8* | -4 | 9 | 0 | 8 | -2 | -1
O=S(=O)(Nc1cccc(S(=O)(=O)N2CCCC2)c1)c1cccc(Br)c1 | -8 | 2 | / | / | -3 | 6 | / | /
C/C(=N\NC(=O)CCc1ccccc1)C1C(=O)c2ccccc2C1=O | -2 | 0 | 5 | 30 | -2 | 1 | / | /
Cc1cc2cc(CNC(=S)Nc3ccc(OC(F)(F)F)cc3)ccc2[nH]1 | 1 | 6.1* | 6 | -1 | 0 | -12 | 2 | 0
O=C(Nc1cccc(NC(=O)c2cccnc2)c1)c1cccnc1 | 0 | 8.6* | -3 | -1 | -2 | 5 | -2 | 0
Cc1cccc(C)c1OCc1cc(C(=O)N2CCNC(=O)C2)no1 | -1 | 2 | / | / | 2 | -4 | / | /
C#CCOCCOCCOCCNc1nc(N2CCN(C(=O)CCCCCCCCCCNC(=O)[C@H](CCCCN)n3cc(C)nn3)CC2)nc(N2CCN(C(=O)CCCCCCCCCCNC(=O)[C@@H]([C@H](C)O)n3cc(C)nn3)CC2)n1 | 13 | 6 | / | / | -3 | 36 | / | /
CCc1cccc(NC(=O)c2sc3nc4n(c(=O)c3c2C)CCC4)c1 | 8 | 10* | / | / | -4 | 9 | -3 | 0
COc1ccc(/C=C(\NC(=O)c2ccc(C)cc2)C(=O)Nc2ccc(C(=O)O)cc2)cc1 | -1 | 4 | / | / | 0 | -6 | / | /
COc1ccc(C(NC(C)=O)c2cc(Cl)c3cccnc3c2O)cc1 (stereo not given) | 6 | 8.2* | / | / | 0 | -4 | 7.0* | 1
Cc1ccc(C(=O)O/N=C(\N)c2cccnc2)cc1[N+](=O)[O-] | 5 | 6.9* | 0 | 2 | 5 | 2 | -1 | -2
NS(=O)(=O)c1cc(C(=O)OCC(=O)Nc2ccc3c(c2)OCO3)ccc1Cl | / | 3 | / | / | / | -3 | / | /
